{"source": "paper PMC4336329", "about": "(PLoS ONE, 2015)", "note": "About 14,000 (4.5%) of roughly 310,000 compounds showed an effect of 50% or more. The effect is printed as a negative number. Shown is part of a subset that was picked to be rich in strong results.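 Further: peak tail current of the secondary pulse compared with the same well before compound.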", "data": [{"molecular_target": "human ether-à-go-go-related gene (hERG) potassium channel (human, UniProt Q12809)", "sequence (Q12809 whole entry, looked up)": "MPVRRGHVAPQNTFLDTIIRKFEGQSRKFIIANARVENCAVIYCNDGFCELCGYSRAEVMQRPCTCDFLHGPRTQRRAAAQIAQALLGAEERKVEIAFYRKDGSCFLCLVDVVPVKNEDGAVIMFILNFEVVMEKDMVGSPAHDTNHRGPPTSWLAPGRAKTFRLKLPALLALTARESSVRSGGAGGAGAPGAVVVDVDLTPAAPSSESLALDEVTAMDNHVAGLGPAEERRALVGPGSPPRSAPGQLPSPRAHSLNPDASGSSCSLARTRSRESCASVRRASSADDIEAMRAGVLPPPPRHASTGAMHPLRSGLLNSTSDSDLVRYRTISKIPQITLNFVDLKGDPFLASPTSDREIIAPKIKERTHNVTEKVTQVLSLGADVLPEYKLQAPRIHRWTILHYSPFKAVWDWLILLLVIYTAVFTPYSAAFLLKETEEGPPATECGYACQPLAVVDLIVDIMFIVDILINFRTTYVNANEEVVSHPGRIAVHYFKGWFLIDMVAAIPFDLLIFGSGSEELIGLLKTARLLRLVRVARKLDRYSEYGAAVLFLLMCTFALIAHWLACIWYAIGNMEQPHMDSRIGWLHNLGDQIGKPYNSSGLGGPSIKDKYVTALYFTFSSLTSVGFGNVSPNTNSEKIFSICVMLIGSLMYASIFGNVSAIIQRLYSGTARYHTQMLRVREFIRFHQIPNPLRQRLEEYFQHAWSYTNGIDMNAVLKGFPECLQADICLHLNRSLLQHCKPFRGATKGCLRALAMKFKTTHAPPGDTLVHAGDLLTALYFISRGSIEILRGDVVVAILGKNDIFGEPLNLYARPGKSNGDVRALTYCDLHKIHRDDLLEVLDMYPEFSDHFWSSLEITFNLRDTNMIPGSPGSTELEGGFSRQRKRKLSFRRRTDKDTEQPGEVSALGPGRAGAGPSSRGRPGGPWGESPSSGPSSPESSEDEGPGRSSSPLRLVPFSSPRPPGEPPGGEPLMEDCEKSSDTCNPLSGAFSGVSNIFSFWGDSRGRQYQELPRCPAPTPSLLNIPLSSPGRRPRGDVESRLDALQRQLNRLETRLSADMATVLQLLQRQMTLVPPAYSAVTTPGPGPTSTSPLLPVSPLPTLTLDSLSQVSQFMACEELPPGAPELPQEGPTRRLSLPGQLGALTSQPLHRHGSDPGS", "assay": "primary screen, population patch clamp on CHO cells stably expressing hERG; higher = less effect of the substance", "units": {"hERG current change (%, negative = inhibition) at 10uM": "%"}, "values": [{"smiles": "CCOC(=O)Cc1csc(NC(=O)c2ccc(S(=O)(=O)N3CCCCC3)cc2)n1", "hERG current change (%, negative = inhibition) at 10uM": -42.2}, {"smiles": "Cc1ccc(/C=N/NC(=O)CSc2nc3nc(C)cc(C)n3n2)cc1", "hERG current change (%, negative = inhibition) at 10uM": -19.3}, {"smiles": "O=C(CSc1nncn1-c1cccnc1)Nc1cccc([N+](=O)[O-])c1", "hERG current change (%, negative = inhibition) at 10uM": 4.83}, {"smiles": "c1ccc(COc2ccc(OCCn3cncn3)cc2)cc1", "hERG current change (%, negative = inhibition) at 10uM": 4.65}, {"smiles": "O=[N+]([O-])c1ccc(N2CCCCCC2)c([N+](=O)[O-])c1", "hERG current change (%, negative = inhibition) at 10uM": 3.24}, {"smiles": "O=C(c1ccco1)N1CCN(C(=O)c2ccc(COc3ccc4c(c3)CCC4)o2)CC1", "hERG current change (%, negative = inhibition) at 10uM": -69}, {"smiles": "O=C(CN1CCOCC1)NN=C(c1ccccc1)c1ccccc1", "hERG current change (%, negative = inhibition) at 10uM": 20.8}, {"smiles": "c1cc(C(c2nnnn2C2CCCCC2)N2CCN3CCCC3C2)ccn1", "note": "(stereo not shown)", "hERG current change (%, negative = inhibition) at 10uM": -1.98}, {"smiles": "CCC(=O)N1N=C(c2cccs2)CC1c1ccc(C)cc1", "note": "(stereo not shown)", "hERG current change (%, negative = inhibition) at 10uM": 2.52}, {"smiles": "Cc1cc(F)ccc1NC(=O)CCCN(C)S(=O)(=O)c1ccc(F)cc1", "hERG current change (%, negative = inhibition) at 10uM": -5.3}, {"smiles": "CCOc1ccccc1N1CCN(C(=O)c2c(-c3ccccc3Cl)noc2C)CC1", "hERG current change (%, negative = inhibition) at 10uM": 2.42}, {"smiles": "O=C(NCCN1CCCCC1)/C(=N\\O)c1ccccc1", "hERG current change (%, negative = inhibition) at 10uM": 5.35}, {"smiles": "COc1cccc(NC(=O)CN(C)C(=O)c2cc(S(=O)(=O)N3CCCCC3)ccc2Cl)c1", "hERG current change (%, negative = inhibition) at 10uM": -34.7}, {"smiles": "Cn1c(=O)n(C)c2cc(N3CCOCC3)c(NC(=O)c3ccc(F)cc3)cc21", "hERG current change (%, negative = inhibition) at 10uM": -8.15}, {"smiles": "CC(COc1ccccc1)N1CCC(CO)(Cc2ccccc2)CC1", "note": "(stereo not shown)", "hERG current change (%, negative = inhibition) at 10uM": -50.6}, {"smiles": "COc1cccc(CNc2ncnc3cc(OC)c(OC)cc23)c1", "hERG current change (%, negative = inhibition) at 10uM": -11.6}, {"smiles": "Cc1cccc(CC2CC(=O)N(c3ccc([N+](=O)[O-])cc3)C2=O)c1", "note": "(stereo not shown)", "hERG current change (%, negative = inhibition) at 10uM": -53.3}, {"smiles": "O=C(NCc1ccccn1)C1CCN(C(=O)c2cc3sccc3n2Cc2ccc(F)cc2)CC1", "hERG current change (%, negative = inhibition) at 10uM": -46.5}, {"smiles": "CCCC(=O)N1CCN(c2ccc(NC(=O)c3cccs3)cc2)CC1", "hERG current change (%, negative = inhibition) at 10uM": -18.2}, {"smiles": "Cc1nn(-c2ccccc2)c(C)c1NC(=O)COC(=O)CCc1ccccc1", "hERG current change (%, negative = inhibition) at 10uM": -10.2}, {"smiles": "CCc1nn(CCCN2CCN(c3cccc(Cl)c3)CC2)c(=O)n1CCOc1ccccc1", "hERG current change (%, negative = inhibition) at 10uM": -63.2}, {"smiles": "COc1cccc(C(=O)Nc2nnc(-c3ccccc3)s2)c1OC", "hERG current change (%, negative = inhibition) at 10uM": 4.52}, {"smiles": "O=C(O)Cn1c(=O)cnc2ccccc21", "hERG current change (%, negative = inhibition) at 10uM": 9.56}, {"smiles": "CCCCNC(=S)N(C)/N=C/c1ccc(OCc2ccc(C(=O)OC)cc2)c(OC)c1", "hERG current change (%, negative = inhibition) at 10uM": 11.8}, {"smiles": "O=C(CSc1nc(-c2ccccc2)nn1C(=O)c1ccccc1)Nc1cccc([N+](=O)[O-])c1", "hERG current change (%, negative = inhibition) at 10uM": 2.83}, {"smiles": "Cc1onc(-c2ccccc2)c1C(=O)N1CCN(c2ccc([N+](=O)[O-])cc2)CC1", "hERG current change (%, negative = inhibition) at 10uM": -36.4}, {"smiles": "C=CCc1cc(OC)ccc1OCCN1CC(C)OC(C)C1.O=C(O)C(=O)O", "note": "(stereo not shown)", "hERG current change (%, negative = inhibition) at 10uM": -9.85}, {"smiles": "CNC(=O)c1cc2cc(OC)ccc2n1CCN(C)C", "hERG current change (%, negative = inhibition) at 10uM": -11.6}, {"smiles": "CSCC[C@H](NC(=O)N1CCn2c1nc1ccccc12)C(=O)NCc1ccc(C)cc1", "hERG current change (%, negative = inhibition) at 10uM": -13.3}, {"smiles": "CN(C(=O)/C=C/c1ccccc1)C1CCCCC1", "hERG current change (%, negative = inhibition) at 10uM": 1.32}, {"smiles": "CCSc1nnc(NC(=O)Cc2cc(OC)c(OC)c(OC)c2)s1", "hERG current change (%, negative = inhibition) at 10uM": 8.27}, {"smiles": "O=C(NCc1ccc(Cl)cc1)NCC(F)(F)F", "hERG current change (%, negative = inhibition) at 10uM": 7}, {"smiles": "O=C(/C=C/c1ccccc1[N+](=O)[O-])N1CCOCC1", "hERG current change (%, negative = inhibition) at 10uM": 15.5}, {"smiles": "CN1C(C(=O)N2CCc3ccccc3C2)=CC(c2ccc(F)cc2)=NS1(=O)=O", "hERG current change (%, negative = inhibition) at 10uM": -3.37}, {"smiles": "Cc1cc(N2CCN(C)CC2)nc2ccc(NC(=O)CCC(=O)NCCC(C)C)cc12", "hERG current change (%, negative = inhibition) at 10uM": 13.8}, {"smiles": "COc1cccc(C(=O)NC2CCN(CC(=O)NCc3ccccc3OC)CC2)c1", "hERG current change (%, negative = inhibition) at 10uM": -10.7}, {"smiles": "CN(Cc1cnccn1)Cc1cn(Cc2ccccc2)nc1-c1ccc2c(c1)OCO2", "hERG current change (%, negative = inhibition) at 10uM": -23}, {"smiles": "Cc1cccc(CSCCNC(=O)c2ccc(CN3CCOCC3)cc2)c1", "hERG current change (%, negative = inhibition) at 10uM": -28.3}, {"smiles": "CCCCn1c(SCC(N)=O)nnc1-c1ccco1", "hERG current change (%, negative = inhibition) at 10uM": 15.3}, {"smiles": "Cc1ccc(-n2c(=O)[nH]c3ncccc3c2=O)cc1", "hERG current change (%, negative = inhibition) at 10uM": 30.2}, {"smiles": "Cc1cc(C)c(C)c(S(=O)(=O)N2CCN(CC(=O)Nc3ccc([N+](=O)[O-])cc3)CC2)c1C", "hERG current change (%, negative = inhibition) at 10uM": 15.4}, {"smiles": "CCOC(=O)C1(CCOc2ccccc2)CCN(Cc2cccc(-n3cccn3)c2)CC1", "hERG current change (%, negative = inhibition) at 10uM": -79.3}, {"smiles": "CCC(C)NC(=O)C1CCCN(C(=O)NC2CCCCC2)C1", "note": "(stereo not shown)", "hERG current change (%, negative = inhibition) at 10uM": 13.8}, {"smiles": "O=C(c1cccc(Cl)c1)N1CCC(=O)N(C(COCc2ccccc2)Cc2ccccc2)CC1", "note": "(stereo not shown)", "hERG current change (%, negative = inhibition) at 10uM": -51.9}, {"smiles": "CCOC(=O)c1cc2c(=O)n3ccccc3nc2n(Cc2ccco2)c1=NC(=O)c1ccccc1OCC", "hERG current change (%, negative = inhibition) at 10uM": -50}, {"smiles": "CCOC(=O)N1CCN(C(=O)/C=C/c2ccc(C(C)(C)C)cc2)CC1", "hERG current change (%, negative = inhibition) at 10uM": -26.1}, {"smiles": "N#Cc1ccc(C(=O)OCCCc2cc3ccccc3c(=O)o2)cc1", "hERG current change (%, negative = inhibition) at 10uM": -69.4}, {"smiles": "O=C1NC(=O)C(Cc2ccccc2)(c2cccnc2)N1", "note": "(stereo not shown)", "hERG current change (%, negative = inhibition) at 10uM": 17.7}, {"smiles": "COc1ccc(C2Nc3ccccc3NC3=C2C(=O)CC(C)(C)C3)cc1O", "note": "(stereo not shown)", "hERG current change (%, negative = inhibition) at 10uM": 19}, {"smiles": "COc1cc(SC)ccc1C(=O)N1CCCCCC1", "hERG current change (%, negative = inhibition) at 10uM": 17.3}, {"smiles": "O=C(Nc1ccccc1)NC1CCN(Cc2c(F)cccc2Cl)CC1", "hERG current change (%, negative = inhibition) at 10uM": 7.91}, {"smiles": "O=C(CC(c1ccccc1)c1ccccc1)NCC(O)c1ccc([N+](=O)[O-])cc1", "note": "(stereo not shown)", "hERG current change (%, negative = inhibition) at 10uM": -58.1}, {"smiles": "Cc1cccc(C)c1OCCCCN1CCCCC1.O=C(O)C(=O)O", "hERG current change (%, negative = inhibition) at 10uM": -11.8}, {"smiles": "CCOC(=O)C1CCN(C(=O)C2CCN(S(=O)(=O)c3cc(Cl)ccc3Cl)CC2)CC1", "hERG current change (%, negative = inhibition) at 10uM": -30.1}, {"smiles": "CN(C)S(=O)(=O)c1ccc(N=Cc2c(C(F)(F)F)[nH][nH]c2=O)cc1", "hERG current change (%, negative = inhibition) at 10uM": 23}, {"smiles": "O=C(CN1CCCC1)Nc1ccc(Cl)cc1C(F)(F)F", "hERG current change (%, negative = inhibition) at 10uM": 0.32}, {"smiles": "Cl.Cn1c(=N)n(CC(O)c2cccs2)c2ccccc21", "note": "(stereo not shown)", "hERG current change (%, negative = inhibition) at 10uM": -39.9}, {"smiles": "Br.C=CCN1C(c2ccc(OCC)cc2)=CS/C1=C(\\C#N)c1nnc2n1CCCCC2", "hERG current change (%, negative = inhibition) at 10uM": -37.9}]}]}
